Hits are enriched below; roughly 1.7% of the tested compounds scored in any of these assays.
GLP-1R inv ag: acts as inverse agonist at human GLP-1 receptor. HEK293 GLP-1R CRE-luciferase, luminescence, 24 h; GLP-1R form is constitutively active. 410,000 tested, 1.6% active. Potency, µM (highest dose often 38.3 µM), usual class: inhibitors. P43220; note: nearly all actives have a fitted effect of over 55% in size
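Inverse agonists were sought by their lowering of basal cAMP reporter luciferase output in HEK293 cells stably carrying constitutively active human GLP-1R, after 24 h compound treatment.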
GLP-1R agonist: agonists of human GLP-1 receptor. HEK293 GLP-1R CRE-luciferase, luminescence, 4-6 h; cells express a hypersensitive GLP-1R form. Potency, µM (highest dose often 45.6 µM), hits mostly activators. 380,000 tested, 0.007% active
HEK293 tox: cytotoxicity counter-screen for GLP-1 receptor inverse agonists; Potency, µM (series often up to 38.3 µM), most hits filed as inhibitors; 410,000 tested, 0.13% active; HEK293 cAMP-luciferase reporter cells, luminescence, 24 h;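 note: loss of luciferase light is scored as toxicity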
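To flag toxic compounds, the library was rerun on cells for 24 hr at 37 deg C and 5% CO2. Viability-linked luminescence was captured 12 min after adding luciferase detection reagent.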
PTHR1 agonist: PTHR1 (human) receptor agonism | HEK293 GP2 PTHR1 cells, GloSensor cAMP luminescence, 1 h | 410,000 tested, 0.075% active | Potency, µM (doses to about 115 µM), most hits filed as activators | AID 743266 | Q03431; note: nearly all actives have a fitted effect of over 55% in size
Target sequence (Q03431 whole entry, looked up): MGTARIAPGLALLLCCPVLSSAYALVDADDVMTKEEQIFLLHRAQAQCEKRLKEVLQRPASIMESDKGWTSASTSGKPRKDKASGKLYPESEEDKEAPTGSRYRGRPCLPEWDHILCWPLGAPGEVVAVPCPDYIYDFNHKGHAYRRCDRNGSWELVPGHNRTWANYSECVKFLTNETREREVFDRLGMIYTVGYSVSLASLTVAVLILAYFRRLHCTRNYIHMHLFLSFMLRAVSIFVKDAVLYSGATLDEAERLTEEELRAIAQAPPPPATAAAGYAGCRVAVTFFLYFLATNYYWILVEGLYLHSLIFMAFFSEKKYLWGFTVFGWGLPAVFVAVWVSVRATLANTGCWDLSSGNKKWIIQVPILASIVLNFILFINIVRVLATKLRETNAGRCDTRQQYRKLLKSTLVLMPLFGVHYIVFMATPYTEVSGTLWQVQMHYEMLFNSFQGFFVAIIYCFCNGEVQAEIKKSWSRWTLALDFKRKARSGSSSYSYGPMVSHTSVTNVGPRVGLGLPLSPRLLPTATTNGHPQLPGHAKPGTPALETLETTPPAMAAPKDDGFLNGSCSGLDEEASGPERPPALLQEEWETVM
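HEK-293-derived GP2 cells expressing PTHR1 and a GloSensor cAMP reporter, 3,000/well, plated overnight, given luciferin plus IBMX (each 0.5 mM as added) for 1 h at 37 °C, then compound for 1 h at 37 °C. Luminescence was read after 15 min at room temperature.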
Large screens that a line does not name were inactive. Calls come from the whole dose curve; as a rule, active = well fitted curve in the direction sought with a large enough effect; inconclusive = small, poorly fitted or top-dose-only effect, or another doubt; inactive = no such curve, though single readings can be large; an effect the other way counts as inactive or inconclusive.

CCCC1=Nc2cc(C(=O)NCc3ccc(OC)cc3)ccc2Sc2ccc(C)cc21	GLP-1R inv ag 4.5µM
COc1ccccc1N1CCN(C(c2ccccc2)c2nnnn2CCc2ccccc2)CC1 (configuration not stated)	GLP-1R inv ag 11µM
CN1CCCC(CN2c3ccccc3Sc3ccccc32)C1 (configuration not stated)	GLP-1R inv ag 10µM
Nc1c(C(=O)NCCc2ccccc2)sc2nc(N3CCOCC3)c3c(c12)CCCC3	GLP-1R inv ag 8.9µM
COc1ccc(CCN2C(=O)CCC2(C)c2nnnn2Cc2ccccc2)cc1OC (configuration not stated)	none
COc1cc(/C=N/Nc2ccccc2)ccc1O	GLP-1R inv ag 2.5µM
Cc1ccccc1N1CC(C(=O)Nc2ccc(Br)cc2)CC1=O (configuration not stated)	GLP-1R inv ag inconclusive (no result: GLP-1R agonist)
CCSc1cc(N2CCCC2)nc(-c2ccc(C)cc2)n1	none
CCc1ccc(-n2c(=O)c3c4c(sc3n(CC(=O)NCCCOC)c2=O)CCCC4)cc1	none
CC(C)(C)OC(=O)N1CCC(c2c(C(=O)Nc3ccc4c(c3)OCCO4)cnn2-c2ccc(F)cc2)CC1	GLP-1R inv ag inconclusive (no result: GLP-1R agonist)
[O-][n+]1ccccc1SSc1cccc[n+]1[O-]	none (no result: GLP-1R inv ag, HEK293 tox, PTHR1 agonist)
CC(=O)Nc1nnc(SCc2cc(=O)c3cc(C)ccc3[nH]2)s1	none (no result: GLP-1R agonist)
COC(=O)CC1(C(=O)OC)Oc2ccc(Br)cc2C(=O)N1c1cc(Cl)c(Cl)cc1Cl (configuration not stated)	GLP-1R inv ag 7.1µM
OC(COCC1COc2ccccc2O1)CN1CCc2ccccc2C1 (configuration not stated)	GLP-1R inv ag 10µM
CC(C)(C)OC(=O)N(CCc1ccccc1)Cc1ccc(OCc2cccc(NC(=O)C3CC3)c2)cc1	GLP-1R inv ag 7.9µM
Cc1ccccc1C(=O)Nc1cccc(N)c1	none
O=C(NCCc1ccccc1)C(=O)NCC(c1cccnc1)N1CCN(c2ccccc2)CC1 (configuration not stated)	none (no result: GLP-1R agonist)
O=C(CN1c2ccc(Br)cc2-c2ccccc2S1(=O)=O)N1CCCCC1	none (no result: GLP-1R agonist)
Cc1ccccc1NC(=O)Nc1ccc(C(F)(F)F)cc1	GLP-1R inv ag 4.5µM
CCOC(=O)Nc1ccc2c(c1)N(C(=O)CN1CCN(C)CC1)c1ccccc1S2	GLP-1R inv ag inconclusive, HEK293 tox inconclusive
CCOc1ccc(C(=O)Nc2ccc(S(=O)(=O)N3CCCCC3c3cccnc3)cc2)cc1 (configuration not stated)	GLP-1R inv ag inconclusive (no result: GLP-1R agonist)
C=C1CCN([C@H](C(=O)NCc2ccc(Cl)c(Cl)c2)C(C)C)S(=O)(=O)c2ccccc21	GLP-1R inv ag 10µM
Cc1ccc(C(C)C)c(OCCCCN2CCNCC2)c1	GLP-1R inv ag 2.2µM
Nc1nc2c(ncn2[C@H]2C[C@H](O)[C@@H](CO)O2)c(=O)[nH]1	none
COCCCNc1oc(/C=C/c2cc(OC)c(OC)c(OC)c2)nc1C#N	none (no result: GLP-1R agonist)
Cc1onc(-c2ccccc2Cl)c1C(=O)NC(=S)Nc1ccc(C(C)C)cc1	GLP-1R inv ag 4µM
Cc1cc(OCC(O)CN2CCN(c3ccccn3)CC2)cc(C)c1Cl (configuration not stated)	GLP-1R inv ag 11µM
COCCNC(=S)N/N=C(\C)c1ccc(OC)cc1	GLP-1R inv ag inconclusive, HEK293 tox inconclusive
CCc1ccc(N(C(=O)c2ccco2)C(C(=O)NC2CCCC2)c2ccco2)cc1 (configuration not stated)	GLP-1R inv ag 10µM
COCCN(C(=O)COC(=O)c1ccccc1Nc1ccccc1)c1c(N)n(Cc2ccccc2)c(=O)[nH]c1=O	GLP-1R inv ag 13µM
Cc1ccccc1C(=O)Nc1ccc(S(=O)(=O)N2CCC(c3nc4ccccc4s3)CC2)cc1	none (no result: GLP-1R agonist)
COc1ccc(-n2c3c(cc(C(=O)NNc4ccccc4)c2=O)C(=O)CC(C)(C)C3)cc1	GLP-1R inv ag 1µM
NC(Cc1ccc(C(F)(F)F)cc1)c1csc(NC(=O)Nc2ccccc2Oc2ccccc2)n1 (configuration not stated)	GLP-1R inv ag inconclusive, HEK293 tox 11µM
Cc1ccccc1-n1c(C)nnc1SCC(=O)NC1CCCc2ccccc21 (configuration not stated)	none
CC[C@H](CO)Nc1nc(Nc2cccc(Cl)c2)c2ncn(C(C)C)c2n1	GLP-1R inv ag inconclusive, HEK293 tox inconclusive
CCOC(=O)c1c(-c2ccccc2)oc2ccc(O)c(CN3CCN(C)CC3)c12	GLP-1R inv ag 3.2µM, HEK293 tox inconclusive
COc1ccc(OC)c(NC(=O)Cn2cc(C(=O)c3ccc(Cl)cc3)c(=O)c3cc(OC)ccc32)c1	none
CCc1nn(CC(=O)NCc2ccc(C)cc2)c(=O)c2cc3occc3n12	none (no result: GLP-1R agonist)
CCOC(=O)c1c(-c2ccccc2)oc2ccc(OC)cc12	GLP-1R inv ag inconclusive
CC(C)SC1=NC(C)(C)C=C(/C=C/c2c(Cl)cccc2Cl)N1	GLP-1R inv ag 2.8µM
CCN=c1scc(-c2ccccc2)n1/N=C/c1ccccn1	GLP-1R inv ag 3.2µM
CCc1cc(Cn2nc(-c3ccccc3)cc2C(=O)NCc2ccccc2OC)on1	GLP-1R inv ag 11µM
Cc1ccc(NC(=O)c2nc(S(C)(=O)=O)ncc2N(Cc2ccco2)Cc2ccccc2F)c(C)c1	none (no result: GLP-1R agonist)
O=C1C(Nc2ccccc2)=C/C(=N/S(=O)(=O)c2cccs2)c2ccccc21	HEK293 tox 4.47µM
CCC1CCCCN1CCCNC(=O)c1ccc(CS(=O)(=O)c2ccc(Br)cc2)o1 (configuration not stated)	GLP-1R inv ag inconclusive
CC1CCCN(C(=O)c2cc3ccc4cccnc4c3[nH]2)C1 (configuration not stated)	GLP-1R inv ag 6.31µM (no result: GLP-1R agonist)
COc1ccccc1C1CC(c2ccco2)=NN1c1ccccc1 (configuration not stated)	GLP-1R inv ag 10µM
Cc1sc2ncnc(N3CCC(C(=O)Nc4cc(Cl)ccc4Cl)CC3)c2c1C	GLP-1R inv ag 10µM
CN1CCC(N(C)C(=O)/C=C/c2cn(-c3ccccc3)nc2-c2cccs2)CC1	GLP-1R inv ag 5.6µM, HEK293 tox inconclusive
S=C(Nc1ccc(Br)cc1)N1CCN(c2ccccn2)CC1	GLP-1R inv ag inconclusive
Cc1cccc(N2CCN(S(=O)(=O)c3ccc(-c4cnc(C5CC5)o4)cc3)CC2)c1C	GLP-1R inv ag 11µM (no result: GLP-1R agonist)
Cc1cc(C)c(NC(=O)CCCN2C(=O)COc3ccc(C)cc32)c(C)c1	none (no result: GLP-1R agonist)
COc1ccc(N(CC(=O)Nc2cc(Cl)ccc2C)S(=O)(=O)c2c(C)n[nH]c2C)cc1	GLP-1R inv ag 4.5µM, HEK293 tox inconclusive
Cc1c(Cl)cccc1NC(=O)CSc1ncc2c(n1)-c1ccccc1N(C)S2(=O)=O	none (no result: GLP-1R agonist)
